From PubChem BioAssay
Compounds with a hit are over-represented: about 4% of the library has one in this group of screens.
D1 ag – activates the human D1 dopamine receptor | HEK293 T-REx D1 cells, calcium flux, agonist mode | activation, % at 2 µM | 360,000 compounds, 1% hits | AID 504660; further: 0% is about no effect
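Tetracycline-induced HEK293 TREx D1 cells, force-coupled to calcium signalling, were dye-loaded with a no-wash calcium kit. Compound was pin-added after a 10 s baseline. Fluorescence was read kinetically at 1 cycle/s for 180 s, with calcium rises flagged as agonism.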
TRHR agonist – agonists of human TRH receptor. P34981. TRHR cells, calcium flux fluo-8, FDSS agonist mode. activation, % at 2 µM. 360,000 compounds, 0.18% hits. AID 493084; further: 0% is about no effect
Target sequence (P34981 whole entry, looked up): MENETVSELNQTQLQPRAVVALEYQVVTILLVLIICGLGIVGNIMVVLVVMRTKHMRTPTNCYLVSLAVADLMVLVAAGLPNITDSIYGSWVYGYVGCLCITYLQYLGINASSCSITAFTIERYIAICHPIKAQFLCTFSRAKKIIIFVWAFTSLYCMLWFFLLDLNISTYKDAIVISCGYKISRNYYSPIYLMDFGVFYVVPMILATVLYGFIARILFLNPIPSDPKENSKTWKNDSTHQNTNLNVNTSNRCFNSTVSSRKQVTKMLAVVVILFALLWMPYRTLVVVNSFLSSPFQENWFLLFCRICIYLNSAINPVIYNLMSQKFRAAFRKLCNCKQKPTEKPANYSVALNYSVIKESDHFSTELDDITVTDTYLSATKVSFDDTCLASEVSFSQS
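TRHR-expressing cells loaded with fluo-8 calcium dye; 23 nL library compound pin-transferred, kinetic FDSS fluorescence (Ex 480/Em 530) recorded about 180 s for agonist-induced calcium release, before a 10 nM TRH EC20 addition for potentiator mode.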
D1 PAM – potentiators of human D1 dopamine receptor; P21728; HEK293 TREx D1 cells, calcium flux, dopamine EC20 potentiation; potentiation, % at 10 µM; 360,000 compounds, 0.036% hits; AID 504651; in the data active means potentiation above about 30%; further: 0% is about no effect
D1 antag – antagonists of human D1 dopamine receptor. P21728. HEK293 TREx D1 cells, calcium flux, dopamine EC80; active compounds read low. 360,000 compounds, 3.2% hits. AID 504652. activity change, negative = inhibition, % at 10 µM; in the data active means activity change below about -30%; further: on the % scale 0 is the no-effect control and ±100 the full control effect
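Kinetic fluorescence of a calcium dye serves as the read-out. D1-expressing Hek293 Trex cells, induced overnight at 30 C, are exposed to compound for 180 s before an EC80 dopamine addition, then read 180 s further.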
TRHR enhancer – allosteric enhancers of human TRH receptor. TRHR cells, fluo-8 calcium fluorescence, EC20 TRH enhancement. P34981. 360,000 compounds, 0.66% hits. enhancement, % at 2 µM; in the data active means enhancement above about 30%; further: 0% is about no effect
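Enhancer read-out: after compound pinning and an initial kinetic agonist-mode read, an EC20 of TRH (10 nM final) was injected and fluo-8 calcium signal (Ex 480/Em 530) followed at 1 s/cycle for 100 cycles in TRHR-expressing cells.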
Glioma ERSR ind – inducers of ER stress response in human glioma cells. U87-MG GRP78 promoter luciferase reporter, 16 h. Potency, µM, for inactives: at the top dose activation, most hits filed as activators. 420,000 compounds, 0.02% hits. AID 602332; active means well fitted activation curve with a large enough effect; further: potency means the concentration at half of the fitted maximal effect; series mostly up to about 76 µM; % of control where 0% means no effect; nearly all actives have a fitted effect of over 35% in size
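ERSR induction read as luciferase luminescence (Bright-Glo, 10 min at room temperature) in stably transfected human U87-MG glioma cells exposed to compounds for 16 h, using GRP78 as sensor.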
Active calls of the source: *. Unless noted, no stated cut-off is given here; in the data, active means activation above about 30%; inactive means the rest.

`Cc1cc(N2CCOCC2)ccc1/C=C\[N+](=O)[O-]` gave D1 ag 47*, TRHR agonist 13, D1 PAM -2, D1 antag 11, TRHR enhancer 1 and Glioma ERSR ind -16%.
CCc1ccc2oc(=O)cc(CN3CCN(c4ccc(F)cc4)CC3)c2c1 was read as D1 ag 1, TRHR agonist 0, D1 PAM -2, D1 antag 13, TRHR enhancer -3 and Glioma ERSR ind -4%.
`Cc1cc(NC(=O)Cn2cnc3c(cnn3C(C)(C)C)c2=O)no1` gave D1 ag -2, TRHR agonist 0, D1 PAM -1, D1 antag 2, TRHR enhancer -3 and Glioma ERSR ind 0%.
For CCO/C=C/C(=O)N(C)CCC#N the results were D1 ag 2, TRHR agonist 1, D1 PAM -4, D1 antag -2, TRHR enhancer -1 and Glioma ERSR ind -3%.
Screening Cc1cccc(N(CC(=O)NCc2ccco2)C(=O)CCC(=O)Nc2nccs2)c1C returned D1 ag 4, TRHR agonist -1, D1 antag 5, TRHR enhancer 0 and Glioma ERSR ind -5%.
For CC(C)C(=O)Nc1cccc(NC(=O)c2cc3ccccc3o2)c1 the results were D1 ag 0, TRHR agonist -1, D1 PAM -9, D1 antag -30*, TRHR enhancer -11 and Glioma ERSR ind 1%.
For CSc1nnc(N2C(=O)C(O)=C(C(=O)c3ccco3)C2c2ccc(F)cc2)s1 (configuration not stated) the results were D1 ag 128*, TRHR agonist 36*, D1 PAM 4, D1 antag 8, TRHR enhancer 3 and Glioma ERSR ind -11%.
`Cc1nc(SCc2ccccc2F)c2oc3ccccc3c2n1` gave D1 ag 8, TRHR agonist 1, D1 PAM 5, D1 antag 7, TRHR enhancer -2 and Glioma ERSR ind -1%.
Screening CC(C)(C)OC(=O)N(CCc1ccccc1)Cc1ccccc1OCc1cccc(NC(=O)/C=C/c2ccccc2)c1 returned Glioma ERSR ind -3%.
Screening O=C(CC1Oc2ccccc2NC1=O)NC1CC1 (configuration not stated) returned D1 ag 2, TRHR agonist 1, D1 PAM -4, D1 antag -4 and TRHR enhancer 4.
For O=C(OCn1ncc(Cl)c(Cl)c1=O)c1cccc(C(F)(F)F)c1 the results were D1 ag 17, TRHR agonist 0, D1 PAM -9, D1 antag -36*, TRHR enhancer 2 and Glioma ERSR ind -16%.
Screening O=C(Nc1nc(-c2ccc(-c3ccccc3)cc2)cs1)c1cc([N+](=O)[O-])ccc1N1CCOCC1 returned D1 ag 0, TRHR agonist -3, D1 PAM -7, D1 antag -36*, TRHR enhancer -3 and Glioma ERSR ind -2%.
`CCn1c(SCC(=O)NCc2cccs2)nnc1-c1cccs1` gave D1 ag 4, TRHR agonist 0, D1 PAM 4, D1 antag -39*, TRHR enhancer 2 and Glioma ERSR ind -5%.
O=C(CCS(=O)(=O)Cc1ccc(Cl)cc1)NCCCN1CCN(c2ccccc2F)CC1 was read as D1 ag 51*, TRHR agonist -1, D1 PAM -22, D1 antag -59*, TRHR enhancer 33* and Glioma ERSR ind -3%.
COc1ccc(NC(=O)CSc2nc3ccccc3nc2N2CCCC2)cc1Cl was read as D1 ag 4, TRHR agonist 0, D1 PAM -6, D1 antag 13, TRHR enhancer -9 and Glioma ERSR ind 3%.
`O=C(Nc1ccccn1)NC1CCS(=O)(=O)C1` (configuration not stated) gave D1 ag 1, TRHR agonist 0, D1 PAM -3, D1 antag -34*, TRHR enhancer -3 and Glioma ERSR ind -3%.
For CN(Cc1nccs1)C(=O)c1ccc(OC2CCN(CCc3ccccc3)CC2)cc1 the results were D1 ag 6, TRHR agonist 1, D1 PAM -11, D1 antag -54*, TRHR enhancer 5 and Glioma ERSR ind -2%.
`Cc1ccc(NC2c3ncccc3C(=O)N2Cc2cccs2)cc1` (configuration not stated) gave D1 ag 3, TRHR agonist -1, D1 PAM 1, D1 antag -6, TRHR enhancer 1 and Glioma ERSR ind -1%.
`Cc1ccc(CSc2nnc(-c3cccs3)n2C)cc1` gave D1 ag 0, TRHR agonist 0, D1 PAM -6, D1 antag -40*, TRHR enhancer -11 and Glioma ERSR ind 1%.
For O=C1N[C@@H](Cc2cn(S(=O)(=O)c3ccccc3)c3ccccc23)C(=O)N[C@H]1Cc1ccccc1 the results were Glioma ERSR ind -3%.
For COc1cccc2sc(N(CCCN(C)C)C(=O)c3sc4ccccc4c3Cl)nc12 the results were D1 ag 4, TRHR agonist 2, D1 PAM -11, D1 antag -73*, TRHR enhancer 10 and Glioma ERSR ind -6%.
Screening CCCCCCCCCCOC(=O)Cn1c(COc2ccc(OC)cc2)[n+](C)c2ccccc21 returned D1 ag 139*, TRHR agonist 4, D1 PAM -4, D1 antag -18, TRHR enhancer 3 and Glioma ERSR ind -12%.
`CCOc1ccc(OCC)c(NC(=O)C2CCCN(S(=O)(=O)c3ccc4c(c3)oc(=O)n4C)C2)c1` (configuration not stated) gave D1 ag 0, TRHR agonist 0, D1 PAM -4, D1 antag 0, TRHR enhancer 26 and Glioma ERSR ind 0%.
`COc1ccc(C(=O)C(OC(=O)c2ccccc2Cl)c2ccccc2)cc1` (configuration not stated) gave D1 ag 11, TRHR agonist 2, D1 PAM -8, D1 antag -33*, TRHR enhancer -6 and Glioma ERSR ind 5%.
Fc1ccc(C2=NN(c3ccccc3)C(c3ccco3)C2)cc1 (configuration not stated) was read as D1 ag 4, TRHR agonist -1, D1 PAM -2, D1 antag 8, TRHR enhancer -2 and Glioma ERSR ind -1%.
`CC(C)(C)CC(=O)Nc1ccccc1N1CCN(c2ccccc2)CC1` gave D1 ag 1, TRHR agonist 0, D1 PAM 3, D1 antag 13, TRHR enhancer -3 and Glioma ERSR ind -1%.
